Results filed as inconclusive are left out. Active and inactive are the calls of the source. How the source made its calls: active means hit-call score of the fitted dose curve at least 0.9, where 1 is the maximum; inconclusive means response in the unintended direction; inactive means score below 0.9. Where a SMILES comes first, the peptide text is derived from it. Bridges are numbered along the chain shown (N, C = ends).
Legend:
[1] = TOX21_p53_BLA_p3_viability: Viability Assessment in the Tox21 HCT-116 p53 Agonism Beta-lactamase Assay, Phase 3 (AID 2283593);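 further: cells exposed to compound for 16 h before reading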
In short: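 HCT-116 cells (4000/well) rested 5 h at 37C, then got DMSO compounds by pin tool (217-fold dilution) for 16 h at 37C, 5% CO2. After the bla read, CellTiter-Glo was added and luminescence read at 30 min, room temperature.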

[2] = target: Cellular tumor antigen p53 (Homo sapiens) (UniProt P04637); test: TOX21_p53_BLA_p3_ratio: Tox21 HCT-116 p53 Agonism Beta-lactamase Assay, Ratio, Phase 3 (AID 2283596)
Sequence of Cellular tumor antigen p53 (Homo sapiens) (P04637 whole entry, looked up): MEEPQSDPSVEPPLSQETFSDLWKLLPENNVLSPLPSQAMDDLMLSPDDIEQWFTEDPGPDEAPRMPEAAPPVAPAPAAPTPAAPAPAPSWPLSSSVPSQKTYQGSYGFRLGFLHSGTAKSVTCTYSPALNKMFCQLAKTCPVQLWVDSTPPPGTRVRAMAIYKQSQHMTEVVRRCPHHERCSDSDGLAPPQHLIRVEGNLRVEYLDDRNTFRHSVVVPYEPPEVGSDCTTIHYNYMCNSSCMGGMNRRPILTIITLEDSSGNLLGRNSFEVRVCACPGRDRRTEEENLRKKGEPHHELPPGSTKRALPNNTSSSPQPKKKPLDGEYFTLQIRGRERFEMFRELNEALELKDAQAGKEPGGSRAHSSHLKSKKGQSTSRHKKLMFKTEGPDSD
In short: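 Cells were seeded at 4000/well, rested 5 h at 37C, then dosed with DMSO compound solutions (217-fold dilution) for 16 h. CCF4-AM substrate was loaded for 2 h at room temperature, and the 460/530 nm emission ratio was fitted for gain of signal versus DMSO.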

[3] = TOX21_p53_BLA_p4_viability: Viability Assessment in the Tox21 HCT-116 p53 Agonism Beta-lactamase Assay, Phase 4 (AID 2283597);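 further: hits lower the luminescence signal meaning cytotoxicity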
In short: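 Cytotoxicity as reduced cellular ATP (CellTiter-Glo luminescence, 30 min room temperature), measured in the same wells following the CCF4 FRET p53 reading. Human HCT-116 cells received compounds in DMSO (217-fold dilution) for 16 h.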

[4] = TOX21_p53_BLA_p5_viability: Viability Assessment in the Tox21 HCT-116 p53 Agonism Beta-lactamase Assay, Phase 5 (AID 2283600)
In short: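 Viability came from CellTiter-Glo ATP luminescence, read after 30 min at room temperature. Before this, HCT-116 p53-bla cells (4000/well) had 16 hours of compound exposure at 37C, with DMSO stocks diluted 217-fold on transfer.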

[5] = target: Cellular tumor antigen p53 (Homo sapiens) (UniProt P04637); test: TOX21_p53_BLA_p4_ratio: Tox21 HCT-116 p53 Agonism Beta-lactamase Assay, Ratio, Phase 4 (AID 2283601)
In short: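 HCT116 cells carrying an inducible beta-lactamase reporter were plated at 4000 cells/well, rested 5 h, then exposed to compounds in DMSO (217-fold dilution) for 16 h at 37C. CCF4-AM substrate was loaded 2 h at room temperature; 460/530 nm emission ratio scored gain-of-signal versus DMSO.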

[6] = target: Cellular tumor antigen p53 (Homo sapiens) (UniProt P04637); test: TOX21_p53_BLA_p5_ratio: Tox21 HCT-116 p53 Agonism Beta-lactamase Assay, Ratio, Phase 5 (AID 2283599)
In short: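 HCT-116 cells carrying a p53-inducible beta-lactamase reporter were seeded at 4000 cells/well and dosed after 5 h with compound in DMSO (217-fold dilution). After 16 h at 37C, CCF4-AM substrate was added for 2 h, and the 460/530 nm emission ratio was scored as gain-of-signal versus DMSO.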

For C=C1C(=O)O[C@H]2[C@H]1CC/C(C)=C/CC[C@@]1(C)O[C@@H]21, the outcome [1] was “inactive”, the AC50 [2] was 34.3 µM (active) and the AC50 [3] was 36.9 µM (active). The outcome [4] was “inactive”.
For O=C(O)c1ccc(NC(=O)[C@H](Cc2ccc(O)cc2)NC(=O)c2ccccc2)cc1, the outcome [1] was “inactive”, the outcome [2] was “inactive” and the outcome [3] was “inactive”. For the same compound, the outcome [4] was “inactive” and the outcome [5] was “inactive”.
With CCNS(=O)(=O)c1ccc(C)cc1 the outcome [1] was “inactive”, the outcome [2] was “inactive” and the outcome [6] was “inactive”. The outcome [4] was “inactive” and the outcome [5] was “inactive”.
In the case of COc1cc(C[C@@H]2NCCc3cc(O)c(O)cc32)cc(OC)c1OC, the outcome [1] is reported as “inactive”, the outcome [2] is reported as “inactive” and the outcome [4] is reported as “inactive”. The outcome [5] was “inactive”.
For CCCCOc1ccc(OCCCN2CCOCC2)cc1, the outcome [1] was “inactive”, the outcome [2] was “inactive” and the outcome [3] was “inactive”. The outcome [4] was “inactive” and the outcome [5] was “inactive”.
In the case of CC(=O)c1ccc(C(C)=O)cc1, the outcome [1] is reported as “inactive”, the outcome [2] is reported as “inactive” and the outcome [6] is reported as “inactive”. For the same compound, the outcome [4] was “inactive”.
In the case of N[C@H]1CN(c2c(F)cc3c(=O)c(C(=O)O)cn(C4C[C@H]4F)c3c2Cl)CC12CC2 (stereo not given in full), the outcome [1] is reported as “inactive”, the outcome [2] is reported as “inactive” and the outcome [3] is reported as “inactive”. The outcome [4] was “inactive” and the outcome [5] was “inactive”.
With CC(O)CCCCn1c(=O)c2c(ncn2C)n(C)c1=O (stereo not given) the outcome [1] was “inactive”, the outcome [2] was “inactive” and the outcome [6] was “inactive”. For the same compound, the outcome [5] was “inactive”.
For NCCCC[C@H](NC(=O)[C@@H]1CCCN1C(=O)[C@@H]1CSSC[C@H](NC(=O)CNC(=O)CNC(=O)CN)C(=O)N[C@@H](Cc2ccc(O)cc2)C(=O)N[C@@H](Cc2ccccc2)C(=O)N[C@@H](CCC(N)=O)C(=O)N[C@@H](CC(N)=O)C(=O)N1)C(=O)NCC(N)=O (H-GGGCYFQNCPKG-NH2; disulfide 4-9), the outcome [1] was “inactive”, the outcome [2] was “inactive” and the outcome [6] was “inactive”. For the same compound, the outcome [4] was “inactive”.
